TMEM16A act: TMEM16A chloride channel activators or potentiators, primary screen, cell-based, HTS; Anoctamin-1 (Mus musculus), Q8BHY3; HEK293 TMEM16A/YFP-H148Q/I152L, iodide quench fluorescence; active compounds read low; 0.3% of 340,000 active; B-score at 10 µM;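 active = fluorescence-ratio B-score plate-corrected deviation score at least 3 library SD below zero, with starting fluorescence score within 5 deviations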;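 also: channel opened by trigger with iodide after compound preincubation; score built on the fluorescence ratio of max minus min over baseline; more negative score means more quench and so TMEM16A activation or potentiation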
Target sequence (Q8BHY3 whole entry, looked up): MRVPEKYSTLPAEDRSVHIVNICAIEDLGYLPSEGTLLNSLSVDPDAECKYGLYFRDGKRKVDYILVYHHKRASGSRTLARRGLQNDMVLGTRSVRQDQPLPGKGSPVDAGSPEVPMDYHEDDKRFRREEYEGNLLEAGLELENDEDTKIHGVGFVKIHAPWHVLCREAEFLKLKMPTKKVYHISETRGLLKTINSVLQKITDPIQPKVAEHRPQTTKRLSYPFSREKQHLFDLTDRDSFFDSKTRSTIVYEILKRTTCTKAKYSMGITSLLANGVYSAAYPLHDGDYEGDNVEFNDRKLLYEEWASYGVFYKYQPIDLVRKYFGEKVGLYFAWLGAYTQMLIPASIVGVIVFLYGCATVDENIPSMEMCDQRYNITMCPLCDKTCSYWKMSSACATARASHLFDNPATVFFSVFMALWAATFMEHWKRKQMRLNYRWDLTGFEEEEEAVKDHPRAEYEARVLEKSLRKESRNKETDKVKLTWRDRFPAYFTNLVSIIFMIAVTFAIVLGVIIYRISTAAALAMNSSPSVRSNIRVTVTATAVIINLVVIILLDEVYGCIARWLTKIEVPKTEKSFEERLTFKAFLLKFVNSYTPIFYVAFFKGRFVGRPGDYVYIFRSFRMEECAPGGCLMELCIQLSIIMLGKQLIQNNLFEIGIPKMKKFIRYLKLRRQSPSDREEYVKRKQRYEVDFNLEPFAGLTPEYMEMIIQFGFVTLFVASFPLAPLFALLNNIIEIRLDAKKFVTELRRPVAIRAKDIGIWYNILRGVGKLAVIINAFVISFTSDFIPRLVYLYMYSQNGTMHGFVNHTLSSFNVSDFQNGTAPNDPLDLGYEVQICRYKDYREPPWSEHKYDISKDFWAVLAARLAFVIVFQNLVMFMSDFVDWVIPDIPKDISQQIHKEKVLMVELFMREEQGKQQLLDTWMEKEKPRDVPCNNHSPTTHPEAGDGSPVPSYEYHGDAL
CHT block: inhibitors of human choline transporter CHT. High affinity choline transporter 1 (Homo sapiens), Q9GZV3. CHT-expressing cells, membrane potential dye, choline response; active compounds read low. B-score at 10 µM. 0.86% of 310,000 active;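 active = B-score over 3 SD under the library average, and starting fluorescence ratio not unusually high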;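 also: choline stimulus applied at its EC90 after an EC20 pre-addition; B-score computed on integrated fluorescence ratio after choline addition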
PKA-R1A act: activators of PKA-R1A holoenzyme, primary screen, biochemical, fluorescence polarization, Cy5-IP20, bovine R1A, mouse PKAc. cAMP-dependent protein kinase type I-alpha regulatory subunit (Bos taurus) + …. activation, % at 11.4 µM. 0.083% of 340,000 active. PKA-R1A dissociation; scaled: DMSO 0%, 113 µM cGMP 100%;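 active = percent activation above the mean of all tested compounds plus 3 SD, cut at about 19% in these data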;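 also: higher means more PKAc released from R1A so a rise in polarization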
ANO1 block: TMEM16A chloride channel inhibitors, primary screen, cell-based, HTS; Anoctamin-1 (Mus musculus), Q8BHY3; HEK293 TMEM16A/YFP iodide influx fluorescence, ionomycin; normalized B-score (activity score, 25-100; higher = stronger inhibition) at 10 µM; 1.2% of 310,000 active;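 active = ratio plate-corrected score three or more library SD toward inhibition, starting fluorescence score within five deviations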;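 also: score derived from kinetic fluorescence span divided by baseline fluorescence per well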
PKA-R2B act: activators of PKA-R2B holoenzyme, primary screen, biochemical, fluorescence polarization, Cy5-IP20, human; PKA-R2B holoenzyme dissociation; R2B truncated from residue 108, S112A mutant; 0% DMSO only, 100% 113 µM cGMP; activation, % at 11.4 µM; 0.079% of 340,000 active;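 active = activation above a cutoff set at the mean over all compounds plus 3 SD, cut at about 18% in these data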;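 also: higher means more holoenzyme dissociation and a rise in polarization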
CHT PAM: CHT positive allosteric modulators, primary screen, cell-based, membrane potential dye, choline EC20; High affinity choline transporter 1 (Homo sapiens), Q9GZV3; CHT-expressing cells; active compounds read high; LV-AA mutant CHT in HEK293 cells; B-score at 10 µM; 0.49% of 310,000 active;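 active = initial fluorescence not abnormally high and integrated response B-score, plate-corrected, over 3 SD above library mean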
CHT act confirm: CHT activators, confirmation, cell-based, membrane potential dye, duplicate; CHT-expressing cells, membrane potential dye fluorescence (FDSS); % of choline EC20–EC90 response window; HEK293 expressing CHT LV-AA mutant; choline added at its EC20; AID 504833, 2011; 91% of 2,500 active; shares compounds with CHT PAM; activation, % at 10 µM;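 active = primary screen active, with duplicate mean activation above negative control mean plus 3 SD, cut at about 11% in these data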
HEK293 MP dye: membrane potential response in parental HEK293 cells, counter-screen for CHT activator project, cell-based, membrane potential dye | ratio readout change at 10 µM, hits read low | shares compounds with CHT PAM | 62% of 2,500 active | AID 623908, 2012 | membrane potential dye fluorescence (FDSS); measured after EC20 choline addition;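 active = duplicate-averaged ratio beyond 3 SD from buffer wells, up or down, though filed actives are nearly all decreases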
Each line names hits and unclear results; the compound was inactive in the other large screens (follow-up assays come after a bar, where shown). Hits are enriched below; roughly 2.5% of the tested compounds scored in any of these assays.

CCOc1ccc(N=C(/C(C(=O)C(=O)N2CCOCC2)=C(/O)c2ccccc2)c2ccccc2)cc1	none
Cn1c(N=Nc2ccccc2)nc2ccccc21	CHT PAM 6.4 | CHT act confirm 29 | HEK293 MP dye -53
O=C(CC1OC(=O)c2ccccc21)NNC(=O)c1ccc(F)cc1 (configuration not stated)	none (no result: CHT block, ANO1 block, CHT PAM)
Cc1cc(N2CCN(C)CC2)n2cc(-c3ccc(F)cc3)nc2n1	CHT PAM 6.86 | CHT act confirm 39.4 | HEK293 MP dye -63.8
CCOC(=O)C1CCCN(S(=O)(=O)c2ccc3c(c2)N(C)C(=O)CC(=O)N3C)C1 (configuration not stated)	none
Cc1ccnc(SCCn2c(N3CCN(c4ccccc4)CC3)nc3c2c(=O)[nH]c(=O)n3C)n1	CHT PAM 8 | CHT act confirm 48 | HEK293 MP dye -41
CC1C2NC(=O)N(Cc3ccccc3)C1(C)Oc1ccccc12 (configuration not stated)	none
COc1cccc(Oc2cn[nH]c2-c2ccc(O)cc2O)c1	none
Cc1cc(NCc2ccco2)nc2cc(O)ccc12	CHT PAM 8.56 | CHT act confirm 28.7 | HEK293 MP dye -42.4
COC(=O)c1ccc(N2CCN(C)CC2)c(NC(=O)c2cccs2)c1	CHT PAM 6.69 | CHT act confirm 33.0 | HEK293 MP dye -71.3
COc1ccc(S(=O)(=O)Nc2ccc3c(c2)C(=O)N([C@@H](C)CO)C[C@@H](C)[C@H](CN(C)S(=O)(=O)c2ccc(F)cc2)OCCCC[C@H](C)O3)cc1	none (no result: TMEM16A act, CHT block, ANO1 block, CHT PAM)
Cc1cc(C[n+]2ncsc2N)c2ncccc2c1	none | CHT act confirm 73 | HEK293 MP dye -23
COc1cc(/C=N/Nc2nncc3ccccc23)cc(OC)c1OC	CHT PAM 7.6 | CHT act confirm 39.9 | HEK293 MP dye -47.9
CN1CCN(c2nc3c(c(=O)[nH]c(=O)n3C)n2CCSc2nc3ccccc3s2)CC1	CHT PAM 9.23 | CHT act confirm 50.2 | HEK293 MP dye -55.3
CCOC(=O)c1cnc2ccc(OCC)cc2c1N1CCN(C)CC1	CHT PAM 8.37 | CHT act confirm 40.7 | HEK293 MP dye -39.6
CCN(CC)CCCNC(=O)CCC(=O)Nc1ccc2nc(N3CCCCC3)cc(C)c2c1	none
Cc1nc(SCC(=O)NCC2CCCO2)c2c3c(sc2n1)CCCC3 (configuration not stated)	none
CCCCN(CC)CCNC(=O)CCC(=O)Nc1ccc2nc(N3CCN(C)CC3)cc(C)c2c1	none | CHT act confirm 41.6 | HEK293 MP dye inactive
COc1ccc(N(C)C(=O)c2oc(=O)c3ccccc3c2-c2ccccc2)c(OC)c1	CHT PAM 6.3 | CHT act confirm 33 | HEK293 MP dye inactive
O=C(CN1CCCC1c1cccs1)Nc1cc(S(=O)(=O)N2CCCCC2)ccc1Cl (configuration not stated)	none (no result: CHT block, ANO1 block, CHT PAM)
Cn1c(/C=N/n2cnnc2)nc2ccccc21	CHT PAM 6.55 | CHT act confirm 59.8 | HEK293 MP dye -48.3
O=C1C=C(O)CC(c2ccc(Cl)cc2)C1 (configuration not stated)	none
O=C(N/N=C/c1ccco1)c1ccc(N2CCCC2=O)cc1	CHT PAM 7.73 | CHT act confirm 59.4 | HEK293 MP dye -70.5
CCCN1C(=O)c2ccccc2NC1c1ccc(O)c(OCC)c1 (configuration not stated)	none
Cc1cc(C[n+]2cc(Br)ccc2N)c2ncccc2c1	CHT PAM 8.5 | CHT act confirm 49 | HEK293 MP dye -44
CN1CCN(/N=C/c2nc(-c3ccccc3)n3ccccc23)CC1	none | CHT act confirm 27.2 | HEK293 MP dye inactive

Bioassay records from PubChem BioAssay.
